Assay outcomes (PubChem)
Sampled rows, rich in hits. Any-hit rate of the full collection: about 7.9%.
MCF10A rereplic = inducers of DNA re-replication in MCF 10A breast cells | actives 2.9% (n = 350,000) | AID 624296 | Potency, µM (highest dose often 46.1 µM), inactives show top-dose activity, positive = re-replication, most hits filed as activators | MCF 10A DNA re-replication, Hoechst nuclear intensity, 48 h; note: % of control where 0% means no effect; nearly all actives have a fitted effect of over 50% in size
SW480 rereplic = induces DNA re-replication in SW480 colon adenocarcinoma cells; actives 1.8% (n = 340,000); SW480 DNA re-replication, Hoechst DNA content imaging, 48 h; AID 624297; Potency, µM (highest dose often 46.1 µM), for the others: at the top dose re-replication activation, usual class: activators; note: % of control where 0% means no effect; nearly all actives have a fitted effect of over 55% in size
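Image-based DNA-content assay: after two days of treatment, nuclei were labelled with the DNA dye Hoechst and imaged, and hits were compounds raising the count of nuclei showing high fluorescence intensity.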
KB-3-1 cytotox = kills parental KB-3-1 adenocarcinoma cells; KB-3-1 viability, CellTiter-Glo ATP luminescence, 72 h; Potency, µM (top dose mostly 46.1 µM), most hits filed as cytotoxic; actives 1.4% (n = 400,000); note: % is set by controls: 0 for no effect and ±100 for the full control effect; nearly all actives have a fitted effect of over 60% in size
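Screening of KB-3-1 cells (DMEM, 10% FBS, phenol-red free) ran from lowest to highest compound concentration; after 72 h at 37 °C viability was read luminescently and curves fitted.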
KB-V1 MDR tox = KB-V1 MDR subline cytotoxicity; AID 1347076; KB-V1 MDR cells viability, CellTiter-Glo, 72 h; actives 3.4% (n = 400,000); Potency, µM (doses to about 46.1 µM), most hits filed as cytotoxic; note: % is set by controls: 0 for no effect and ±100 for the full control effect; nearly all actives have a fitted effect of over 60% in size
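Cytotoxicity toward P-gp-expressing KB-V1 cells was determined as loss of CellTiter-Glo luminescence after 72 h at 37 degrees C. Compounds were tested in quantitative HTS format across a concentration range, with curves fitted to normalized data.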
HT1080NT lethal = kills 2HG-producing HT-1080-NT fibrosarcoma cells. HT-1080-NT fibrosarcoma viability, CellTiter-Glo ATP luminescence, 48 h. Potency, µM (titrated, usually from 46.1 µM), for the others: at the top dose activity, negative = less viability, most hits filed as cytotoxic. actives 1.6% (n = 360,000);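 note: NT is the 2HG producing partner of a matched IDH1 knockdown line; 0% = DMSO-treated cells and -100% = media-only wells without cells; nearly all actives have a fitted effect of over 55% in size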
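Toxicity toward the 2HG-producing NT line was scored as %Activity, normalised to DMSO and no-cell wells, from CellTiter-Glo luminescence after 48 hours' treatment.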
HT1080 IDH1KD tx = HT-1080 IDH1 knockdown cell toxicity (counter line); HT-1080 IDH1 knockdown viability, ATP luminescence, 48 h; Potency, µM (highest dose often 46.1 µM), for inactives: at the top dose activity, negative = toxicity, hits mostly cytotoxic; actives 2% (n = 360,000);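 note: 0% = DMSO wells and -100% = cell-free medium wells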
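Viability of IDH1-knockdown HT-1080 fibrosarcoma cells was assessed by CellTiter-Glo after 48 h at 37 °C with titrated compound; concentration-effect curves were classified by fit quality and response size.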
Active calls of the source: *; i = inactive; u = inconclusive; x = no result shown. Calls come from the whole dose curve; as a rule, active = well fitted curve in the direction sought with a large enough effect; inconclusive = small, poorly fitted or top-dose-only effect, or another doubt; inactive = no such curve, though single readings can be large; an effect the other way counts as inactive or inconclusive. Potency is the fitted concentration of half-maximal effect.

SMILES	MCF10A rereplic	SW480 rereplic	KB-3-1 cytotox	KB-V1 MDR tox	HT1080NT lethal	HT1080 IDH1KD tx
CCOc1cccc2c1OC(c1cc(OC)c(OC)c(OC)c1)N1N=C(c3ccc(C)o3)CC21 (stereo not given)	122.7%	u	i	i	-25.6%	u
CCOC(=O)Cn1cc(C(=O)c2cccs2)c2ccccc21	9.0%	-1.6%	i	i	6.4%	2.6%
O=C(Nc1ccc(Cl)cn1)c1cccc2c(Br)cccc12	u	u	11.6µM*	i	u	u
Cc1ccc(S(=O)(=O)NC(=O)NC2=NC(C)(C)N(c3ccc(Cl)c(Cl)c3)C(N)=N2)cc1	x	x	u	i	3.26µM*	1.64µM*
CC(C)CN(C(=O)c1ccc([N+](=O)[O-])s1)c1c(N)n(Cc2ccccc2)c(=O)[nH]c1=O	u	u	i	i	0.0%	5.7%
CCOc1ccc(N(C(=O)CNC(=O)c2ccco2)C(C(=O)NC2CCCC2)c2ccncc2)cc1 (stereo not given)	2.6%	1.4%	i	u	-4.6%	9.9%
O=C1C2C3C=CC(C3)C2C(=O)N1c1ccc2ccccc2c1 (stereo not given)	11.8%	u	i	i	1.4%	0.8%
N#C/C(=C/c1ccc(O)c([N+](=O)[O-])c1)C(=O)Nc1ccccc1	4.61µM*	6.51µM*	18.4µM*	u	u	8.2µM*
COc1cc(/C=C2\CCc3ccccc3C2=O)cc(OC)c1OC	u	u	u	u	-12.6%	u
c1ccc2c(c1)ncn2CCCCOc1ccc2c(c1)CCC2	20.6µM*	u	u	u	-3.0%	3.5%
O=C(CCCN1C(=O)/C(=C/c2cccc(Br)c2)SC1=S)Nc1ccccn1	u	u	5.8µM*	14.6µM*	-0.5%	7.3%
CCn1c(/C=C/c2c[nH]c3ccccc23)nc2ccccc2c1=O	20.6µM*	u	i	i	u	-17.2%
Cc1ccc(C(=O)N2CCCC(CCC(=O)NCc3ccc(F)c(F)c3)C2)cn1 (stereo not given)	10.3%	9.5%	i	i	1.2%	1.0%
CCN(CC)CCC(=O)N1c2ccccc2Sc2ccc(Cl)cc21	29.9µM*	14.1µM*	i	u	u	20.6µM*
Clc1nc(Cl)c2ncn(-c3ccccc3)c2n1	u	u	18.4µM*	u	-1.2%	-24.7%
CC(=O)n1cc(C(C[N+](=O)[O-])SCCN)c2ccccc21 (stereo not given)	5.17µM*	6.51µM*	u	u	u	u
C/C(CC(=O)Nc1ccc(C)c(Cl)c1)=N\NC(=O)c1ccco1	18.4µM*	-2.3%	i	u	-2.8%	-15.8%
O=C(NCC1OCCCN1S(=O)(=O)c1cc(F)ccc1F)C(=O)NC1CCCC1 (stereo not given)	0.4%	0.1%	i	i	2.9%	16.5%
O=C(CC[C@H]1O[C@@H](n2cnc3c(NC(=O)c4ccccc4)ncnc32)[C@H](O)[C@@H]1O)NCC(c1ccccc1)c1ccccc1	x	x	i	i	2.1%	-8.8%
CC(=O)c1cccc(S(=O)(=O)N2CCN(c3ccccc3F)CC2)c1	1.0%	-50.6%	i	i	-20.1%	0.1%
C=CCNC(=S)N/N=C(\C)c1ccc(OC)cc1	8.4%	u	i	i	4.5%	2.2%
COc1ccc(OC)c(C2=Nn3c(nnc3-c3ccncc3)SC2)c1	-2.8%	u	i	i	u	-6.0%
CCCCCCCCCCNC(=O)CCn1[nH]c(=O)c2ccccc2c1=O	3.3%	0.4%	i	i	-7.4%	0.3%
